PGE2 EP2 inh: human EP2 receptor antagonists, primary screen, TR-FRET cAMP, C6 glioma cells; Prostaglandin E2 receptor EP2 subtype (Homo sapiens), P43116; C6 glioma cells expressing human EP2; cells stimulated with saturating PGE2; inhibition, % at 25 µM; hit rate 0.52% among 260,000;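 active means percent inhibition above 40 after rounding to a whole number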;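 further: rat C6 glioma host cells with rolipram phosphodiesterase inhibitor present; the protocol text gives 20 µM as final concentration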
Target sequence (P43116 whole entry, looked up): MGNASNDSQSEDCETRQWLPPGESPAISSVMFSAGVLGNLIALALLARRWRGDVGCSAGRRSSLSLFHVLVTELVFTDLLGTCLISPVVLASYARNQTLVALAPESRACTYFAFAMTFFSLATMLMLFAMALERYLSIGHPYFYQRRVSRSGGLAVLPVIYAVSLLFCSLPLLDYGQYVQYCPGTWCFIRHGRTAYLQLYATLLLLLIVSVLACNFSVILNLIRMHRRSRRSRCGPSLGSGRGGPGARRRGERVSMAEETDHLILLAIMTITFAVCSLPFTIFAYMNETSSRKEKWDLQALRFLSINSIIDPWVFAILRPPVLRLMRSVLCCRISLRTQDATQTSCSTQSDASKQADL
Furin inh: human furin inhibitors, primary screen, biochemical, fluorescence intensity; P09958; purified furin, fluorogenic substrate cleavage; inhibition, % at 20 µM or 30 µM; hit rate 0.061% among 220,000; in the data active means inhibition above about 25%
Calpain2 inh: inhibitors of pig calpain II, primary screen, biochemical, fluorogenic peptide substrate, 1536-well | purified calpain II, 30 min | inhibition, % at 16 µM | hit rate 0.37% among 220,000 | AID 1236, 2008;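 active means inhibition above about 50%, limit read from the data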
HMGR II inh: inhibitors of E. faecalis class II HMGR, primary screen, biochemical, Enterococcus faecalis; HMG-CoA reductase (Enterococcus faecalis, mvaE); purified E. faecalis HMGR, NADPH absorbance 340 nm kinetic; inhibition, % at 10 µM; hit rate 0.41% among 190,000; AID 1066, 2008;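 active means inhibition above a set limit, the median over all tested compounds plus 3 SD, cut at about 9.5% in these data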;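 further: enzyme runs in reverse so mevalonate oxidation gives rising NADPH absorbance; 0% = complete reaction with DMSO and 100% = background rate lacking mevalonate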
EP2 modulator: EP2 receptor modulators, cAMP readout, primary screen, cell-based, HTRF cAMP, PGE2 stimulation. Prostaglandin E2 receptor EP2 subtype (Homo sapiens), P43116. EP2-expressing cells, cAMP HTRF FRET, PGE2 co-stimulation. induction, % at 25 µM. hit rate 0.83% among 260,000. AID 940, 2007;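 active means compounds whose cAMP rise, as percent of the full-agonist control response, exceeds 60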;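 further: rat C6 glioma line stably carrying human EP2 under a CMV promoter; the protocol text gives 20 µM as final concentration; 100% = response of wells given 1 µM PGE2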
Starred values were filed as active, the others as inactive; / = no result given; ! = a repeat was not active. Rows were chosen to be rich in hits. Some 1.9% of all compounds tested hit in one or more screens of this group.

SMILES	PGE2 EP2 inh	Furin inh	Calpain2 inh	HMGR II inh	EP2 modulator
CN(C)C(=O)c1cc(Cl)ccc1NC(=O)c1ccco1	5.1	/	/	/	4.3
NNc1nc2c(Cl)ccc(Cl)c2s1	10.8	2.3	-13.1	18.7*	-46.7
CS(=O)(=O)Nc1ccc(C(=O)N2CCc3ccccc3C2)cc1	6.1	-21.7	10.3	-3.6	-3.0
CC(=O)N1CCN(CC(=O)Nc2cccc(S(=O)(=O)N3CCCCCC3)c2)CC1	2.8	-12.0	9.5	-6.5	2.4
COc1ccc(OC)c(NC(=O)CSc2nc3cc4c(cc3cc2C#N)OCCO4)c1	6.0	/	/	/	-35.9
NC(=O)c1ccccc1N/C=C/C(=O)c1cccs1	1.6	-22.4	-35.2	-0.9	-11.1
CCOc1ccc2[nH]c(=O)c(CN(CCOC)C(=O)Nc3ccccc3C)cc2c1	6.7	/	/	/	-49.0
CCCCOc1ccc(-c2ncc(Cl)cn2)cc1	10.6	27.5*	-14.3	-5.5	29.1
CN1C(C(=O)Nc2ccccn2)=C(O)c2ccccc2S1(=O)=O	13.1	1.0	15.7	6.2	53.5
C[C@@H](N)/C(N)=N\O	9.1	/	/	/	32.4
COc1ccc(-c2cc(C)nc(N)c2C#N)cc1OC	13.0	/	/	/	-15.5
COC(=O)CCCCCN1C(=O)/C(=C/c2ccc(OC)cc2)SC1=S	12.7	/	/	/	-16.5
O=C(O)c1ccc(/C=C2\SC(=S)N(Nc3ccccc3)C2=O)cc1	6.0	13.6	18.5	/	-21.9
COc1ccc(NC(=O)Nc2ncn(Cc3cccc(C(F)(F)F)c3)n2)cc1OC	0.9	29.2*	-29.4	4.8	-42.9
C=CCNC(=S)N(Cc1ccccc1)Cc1ccc(F)cc1	7.4	-6.3	26.4	-0.8	49.3
CC(C)Nc1ccc(Nc2ccnc3cc4ccccc4cc23)cc1	12.4	-11.2	-1.4	/	-34.6
N#Cc1c(Cl)c(Cl)c2nnc(-c3ccc(Br)cc3)n2c1Cl	118.1*	-1.8	-8.2	1.1	-49.9
Cc1cccc(N2CCN(c3nc4ccccc4n4cnnc34)CC2)c1C	10.5	-22.2	-68.7	-0.3	62.6*
Cc1cc(C)c2[nH]c(C(=O)NC(c3ccccc3)c3ccnn3C)c(C)c2c1 (stereo not drawn)	6.3	/	/	/	-55.8
NC(N)=N/N=C/c1ccc(OCc2ccccc2Cl)cc1	95.6*	-7.4	20.4	-1.9	33.1
Cc1ccc(C2=NOC(=O)/C2=C\c2ccc(C)o2)cc1	8.6	-20.2	9.2	/	-29.8
CC(=O)c1cc(C#N)c(SCCC(C)C)nc1C	5.3	-19.6	-1.2	-1.4	61.5*
CCOc1ccc(NC(=O)CSc2nnnn2C2CCCCC2)cc1	4.2	/	/	/	-22.5
CC1(C)CNC(=O)c2sc(NC(=O)c3ccccc3)nc2C1	5.5	-13.1	-21.8	13.9*	-45.4
COc1cccc(/C=N/N2CCN(C3c4ccccc4-c4ccccc43)CC2)c1O	8.7	-3.5	-30.2	/	65.5*
SMILES	PGE2 EP2 inh	Furin inh	Calpain2 inh	HMGR II inh	EP2 modulator
CCN1C(=O)C=CC1=O	12.8	/	/	/	-6.6
COc1cccc(/C(O)=C2/C(=O)C(=O)N(Cc3cccnc3)C2c2cccs2)c1 (stereo not drawn)	12.5	/	/	/	16.8
Cc1ccc(C)c(NC(=O)c2cc(-c3ccccc3)nn2-c2ccccc2)c1	2.1	-17.6	35.6	-5.8	63.5*
C=CCNC(=O)c1c(C(F)(F)F)nn(C)c1Cl	8.5	-27.5	-14.6	9.6*	5.1
Cc1cc(N2CCOCC2)nc(SCC(=O)OCc2ccccc2)n1	6.4	-21.6	-8.0	11.3*	-3.7
CSc1ccccc1NC(=O)CN(C1CCCCC1)S(C)(=O)=O	5.3	-27.5	4.1	-1.3	9.3
C[C@H]1[C@H](C)OC(=O)C[C@H](O)C[C@H](O)C[C@H](O)CC[C@H](O)[C@H](O)CC(=O)C[C@H](O)[C@H](C(=O)O)[C@H](O)C[C@H](O[C@H]2O[C@@H](C)[C@H](O)[C@@H](N)[C@@H]2O)C=CC=CC=CC=CCCC=CC=C[C@@](C)(O)[C@H]1O	43.9*	/	/	/	19.7
O=C1CCCC(O)=C1C=Nc1cccc(C(F)(F)F)c1	8.9	25.9*	15.7	-3.8	3.7
CCC(CC)C(=O)N1CCN(c2ccccc2F)CC1	10.2	/	/	/	-14.6
CC(NC(=O)CCCSc1nc(-c2ccco2)cc(C(F)(F)F)n1)c1ccccc1 (stereo not drawn)	42.3*	/	/	/	-125.2
COc1cc(/C=N/N2CCN(C3c4ccccc4-c4ccccc43)CC2)ccc1O	10.3	-11.8	-111.7	-0.2	54.6
NS(=O)(=O)c1cccc(NC(=O)CN2CCC(Cc3ccccc3)CC2)c1	4.4	-18.0	78.3*	-4.2	-39.1
CC(C)(C)NC(=O)CSc1nc2cc3c(cc2cc1Cc1ccccc1)OCO3	9.6	/	/	/	80.8*
Cc1ccc(-c2nnn(CC(=O)NC3CCCC3)n2)cc1	10.4	/	/	/	-5.7
CC(C)CC(NC(=O)Cc1cccc(F)c1)c1nc2cccnc2n1C(C)C (stereo not drawn)	1.9	/	/	/	-7.5
CN(C)CCNc1nc2c(c(=O)n(C)c(=O)n2C)n1C	14.8	/	/	/	-14.1
CCOc1ccccc1C1Nc2ccccc2-c2cc(C)nn21 (stereo not drawn)	13.1	/	/	/	61.8*
COc1cccc(-n2c(SCC(=O)N3CCCC(C)C3)nnc2-c2ccccn2)c1 (stereo not drawn)	6.6	/	/	/	-39.7
O=C(Nc1ncn[nH]1)c1ccc2c(c1)OCCO2	4.8	/	/	/	-10.5
CCCC(=O)Nc1cccc(NC(=O)c2ccc([N+](=O)[O-])o2)c1	41.7*	/	/	/	-99.8
CCOC(=O)/C=C/C(=O)Nc1cccc([N+](=O)[O-])c1	130.9*	-17.7	-4.6	1.4	-1.4
CC(C)(C)c1ccc(S(=O)(=O)NCCN2CCOCC2)cc1	10.1	/	/	/	8.8
O=C1NC2(CCN(CC(=O)N3CCCC4CCCCC43)CC2)Nc2ccccc21 (stereo not drawn)	2.8	/	/	/	-63.2
CC[n+]1ccc(/C=C/c2ccc(N(C)C)cc2)c2ccccc21	95.9*	-22.0	40.9	0.6	-315.9
CCCSc1nc2c(c(=O)[nH]c(=O)n2C)n1Cc1cccc(C)c1	9.0	/	/	/	70.4*
CC(C)(C)C(=O)/C(C#N)=C/c1cccs1	9.5	-16.4	3.7	/	-29.2
CCOc1ccc2[nH]c(=O)c(CN(C(=O)NCc3ccccc3)C3CCCC3)cc2c1	4.2	/	/	/	-5.6
CCOc1ccc(-c2cc(-c3ccc(OC)c(OC)c3)c(C#N)c(N)n2)cc1	11.5	/	/	/	79.6*

High-throughput results deposited in PubChem BioAssay by several laboratories.
